# Data reported in the supplement of paper PMC10849652.
# Of roughly 8,800 targets only a part is listed; those with a hit were picked by preference. About 0.5% of all pairs of compound and target were hits. A number with no mark means an inactive call.
# Assays:
# Experiment in all cases: log2 fold change, soluble protein after heating vs DMSO (PISA); higher = thermal stabilisation; K562 lysate, 10 uM; active = over 0.2 and 3.5 SD of the protein, either way, in both replicates (recomputed)
# lapatinib = compound: CS(=O)(=O)CCNCc1ccc(-c2ccc3ncnc(Nc4ccc(OCc5cccc(F)c5)c(Cl)c4)c3c2)o1 [lapatinib]
# Outline: (§1)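 Quantification was by TMTpro 16plex LC-MS/MS with equalised channel sums, applied to the supernatant after 21,000xg for 90 min. Samples were crude K562 extract at 1 mg/mL protein in PBS pH 7.4 with 1 mM MgCl2, treated with 10 μM compound for 30 min, heated for 3 min across 48°C-58°C, pooled and brought to 0.5% NP-40 at 4°C. Values are log-two fold changes in thermal stability relative to solvent controls, from duplicates.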
# pictilisib = compound: CS(=O)(=O)N1CCN(Cc2cc3nc(-c4cccc5[nH]ncc45)nc(N4CCOCC4)c3s2)CC1 [pictilisib]
# Outline: as §1
# [1] = compound: C[C@H](C1=CC=C(C=C1)C(=O)NC2=C3C=CNC3=NC=C2)N
# Outline: as §1
# gandotinib = compound: Cc1cc(Nc2cc(CN3CCOCC3)c3nc(C)c(Cc4ccc(Cl)cc4F)n3n2)n[nH]1 [gandotinib]
# Outline: as §1
# bafetinib = compound: Cc1ccc(NC(=O)c2ccc(CN3CC[C@H](N(C)C)C3)c(C(F)(F)F)c2)cc1Nc1nccc(-c2cncnc2)n1 [bafetinib]
# Outline: as §1
# [2] = compound: Cc1cccc(CC(=O)N2CCc3c2ccc(-c2cn(C)c4ncnc(N)c24)c3F)n1
# Outline: as §1
# nilotinib = compound: Cc1cn(-c2cc(NC(=O)c3ccc(C)c(Nc4nccc(-c5cccnc5)n4)c3)cc(C(F)(F)F)c2)cn1 [nilotinib]
# Outline: as §1
# [3] = compound: Cc1nc(Nc2n[nH]c3c2CN(C(=O)N[C@H](CN(C)C)c2ccccc2)C3(C)C)c2sccc2n1
# Outline: as §1
# [4] = compound: Cc1ncc(-c2ccnc(Nc3ccc(S(C)(=O)=O)cc3)n2)n1C(C)C
# Outline: as §1
# tipifarnib = compound: Cn1cncc1[C@@](N)(c1ccc(Cl)cc1)c1ccc2c(c1)c(-c1cccc(Cl)c1)cc(=O)n2C [tipifarnib]
# Outline: as §1
# [5] = compound: NC(=O)c1cnc(N[C@@H]2CCCC[C@@H]2N)nc1Nc1cccc(-n2nccn2)c1
# Outline: as §1
# duvelisib = compound: C[C@H](Nc1ncnc2nc[nH]c12)c1cc2cccc(Cl)c2c(=O)n1-c1ccccc1 [duvelisib]
# Outline: as §1
# doramapimod = compound: Cc1ccc(-n2nc(C(C)(C)C)cc2NC(=O)Nc2ccc(OCCN3CCOCC3)c3ccccc23)cc1 [doramapimod]
# Outline: as §1
# dasatinib = compound: Cc1nc(Nc2ncc(C(=O)Nc3c(C)cccc3Cl)s2)cc(N2CCN(CCO)CC2)n1 [dasatinib]
# Outline: as §1
# [6] = compound: Cn1cc(-c2ccc3c(c2)CCN3C(=O)Cc2cccc(C(F)(F)F)c2)c2c(N)ncnc21
# Outline: as §1
# quisinostat = compound: Cn1cc(CNCC2CCN(c3ncc(C(=O)NO)cn3)CC2)c2ccccc21 [quisinostat]
# Outline: as §1
# [7] = compound: NC(=O)Nc1cc(-c2cccc(F)c2)sc1C(=O)N[C@H]1CCCNC1
# Outline: as §1
# [8] = compound: NC1(c2ccc(-c3nc4ccn5c(=O)[nH]nc5c4cc3-c3ccccc3)cc2)CCC1
# Outline: as §1
# tozasertib = compound: Cc1cc(Nc2cc(N3CCN(C)CC3)nc(Sc3ccc(NC(=O)C4CC4)cc3)n2)n[nH]1 [tozasertib]
# Outline: as §1
# crizotinib = compound: C[C@@H](Oc1cc(-c2cnn(C3CCNCC3)c2)cnc1N)c1c(Cl)ccc(F)c1Cl [crizotinib]
# Outline: as §1
# Chain of UniProt Q86WA6 (Q86WA6 whole entry, looked up): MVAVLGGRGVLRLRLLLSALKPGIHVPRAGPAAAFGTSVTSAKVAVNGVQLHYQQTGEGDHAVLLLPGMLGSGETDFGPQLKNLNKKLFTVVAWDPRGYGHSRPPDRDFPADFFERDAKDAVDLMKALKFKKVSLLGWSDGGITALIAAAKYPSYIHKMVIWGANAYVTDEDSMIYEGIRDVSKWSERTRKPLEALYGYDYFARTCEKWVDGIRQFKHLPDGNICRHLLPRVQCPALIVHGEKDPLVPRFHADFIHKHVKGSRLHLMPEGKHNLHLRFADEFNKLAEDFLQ
# Chain of UniProt O14981 (O14981 whole entry, looked up): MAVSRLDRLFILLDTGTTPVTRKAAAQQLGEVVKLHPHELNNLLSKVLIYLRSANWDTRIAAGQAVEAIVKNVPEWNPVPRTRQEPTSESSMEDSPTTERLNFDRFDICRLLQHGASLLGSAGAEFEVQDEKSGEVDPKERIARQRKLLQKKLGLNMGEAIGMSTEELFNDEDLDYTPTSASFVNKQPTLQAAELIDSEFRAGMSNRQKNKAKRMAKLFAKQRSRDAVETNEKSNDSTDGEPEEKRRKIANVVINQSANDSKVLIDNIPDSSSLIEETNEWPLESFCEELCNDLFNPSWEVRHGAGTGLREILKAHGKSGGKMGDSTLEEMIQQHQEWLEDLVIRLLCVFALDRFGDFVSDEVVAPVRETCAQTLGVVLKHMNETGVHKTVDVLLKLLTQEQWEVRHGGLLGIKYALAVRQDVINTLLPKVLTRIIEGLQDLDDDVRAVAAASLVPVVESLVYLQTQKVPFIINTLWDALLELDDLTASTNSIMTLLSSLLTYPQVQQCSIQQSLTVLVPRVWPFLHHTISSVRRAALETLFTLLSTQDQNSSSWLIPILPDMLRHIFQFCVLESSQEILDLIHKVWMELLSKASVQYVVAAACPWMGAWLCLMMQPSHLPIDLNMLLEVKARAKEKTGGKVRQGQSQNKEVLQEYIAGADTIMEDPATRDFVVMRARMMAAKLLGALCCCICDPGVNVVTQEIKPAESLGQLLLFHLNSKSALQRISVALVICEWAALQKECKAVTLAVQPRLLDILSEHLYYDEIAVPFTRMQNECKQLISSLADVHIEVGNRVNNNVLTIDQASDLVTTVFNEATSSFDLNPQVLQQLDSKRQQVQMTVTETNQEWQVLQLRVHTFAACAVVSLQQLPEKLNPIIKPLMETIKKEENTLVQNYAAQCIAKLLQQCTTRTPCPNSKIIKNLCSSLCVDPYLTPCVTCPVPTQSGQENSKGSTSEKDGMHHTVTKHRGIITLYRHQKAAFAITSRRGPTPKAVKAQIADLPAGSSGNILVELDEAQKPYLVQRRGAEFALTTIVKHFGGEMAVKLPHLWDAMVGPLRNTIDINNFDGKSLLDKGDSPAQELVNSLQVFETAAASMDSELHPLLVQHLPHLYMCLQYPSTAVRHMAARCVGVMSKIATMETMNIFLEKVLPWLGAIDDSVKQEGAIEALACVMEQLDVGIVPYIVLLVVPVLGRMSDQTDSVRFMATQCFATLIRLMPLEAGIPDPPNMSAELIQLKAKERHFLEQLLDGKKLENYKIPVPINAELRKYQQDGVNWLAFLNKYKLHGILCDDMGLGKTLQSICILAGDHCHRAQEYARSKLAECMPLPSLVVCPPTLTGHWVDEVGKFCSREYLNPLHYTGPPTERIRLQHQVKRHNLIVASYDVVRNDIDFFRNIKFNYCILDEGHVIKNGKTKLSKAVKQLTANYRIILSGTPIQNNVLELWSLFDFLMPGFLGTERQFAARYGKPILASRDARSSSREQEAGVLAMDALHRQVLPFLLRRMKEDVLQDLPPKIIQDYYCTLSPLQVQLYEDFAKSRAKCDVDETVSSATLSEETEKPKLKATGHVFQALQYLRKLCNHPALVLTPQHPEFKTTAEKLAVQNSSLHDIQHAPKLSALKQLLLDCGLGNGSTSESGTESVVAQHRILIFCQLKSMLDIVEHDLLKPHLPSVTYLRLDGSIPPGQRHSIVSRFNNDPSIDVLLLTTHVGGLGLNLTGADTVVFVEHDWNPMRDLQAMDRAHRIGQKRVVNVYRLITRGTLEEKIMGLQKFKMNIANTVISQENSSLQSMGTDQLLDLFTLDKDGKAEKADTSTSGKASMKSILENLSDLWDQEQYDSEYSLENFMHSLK
# Chain of UniProt O14965 (O14965 whole entry, looked up): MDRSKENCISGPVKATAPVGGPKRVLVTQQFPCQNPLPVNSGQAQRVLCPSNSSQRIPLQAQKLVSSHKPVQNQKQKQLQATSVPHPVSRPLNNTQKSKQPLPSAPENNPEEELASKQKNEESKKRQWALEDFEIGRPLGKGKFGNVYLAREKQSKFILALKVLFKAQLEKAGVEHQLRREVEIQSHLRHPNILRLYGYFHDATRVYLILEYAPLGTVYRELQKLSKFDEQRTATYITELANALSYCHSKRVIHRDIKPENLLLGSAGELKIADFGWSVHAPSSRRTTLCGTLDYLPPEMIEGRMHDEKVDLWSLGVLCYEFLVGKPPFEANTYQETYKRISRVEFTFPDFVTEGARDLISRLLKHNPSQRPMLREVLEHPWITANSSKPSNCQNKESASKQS
# Chain of UniProt Q7Z4R8 (Q7Z4R8 whole entry, looked up): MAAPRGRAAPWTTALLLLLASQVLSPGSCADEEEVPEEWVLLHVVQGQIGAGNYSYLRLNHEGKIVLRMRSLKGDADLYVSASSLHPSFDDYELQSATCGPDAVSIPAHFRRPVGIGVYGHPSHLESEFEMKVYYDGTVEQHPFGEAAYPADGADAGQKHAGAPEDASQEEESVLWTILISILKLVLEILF
# Chain of UniProt O95260 (O95260 whole entry, looked up): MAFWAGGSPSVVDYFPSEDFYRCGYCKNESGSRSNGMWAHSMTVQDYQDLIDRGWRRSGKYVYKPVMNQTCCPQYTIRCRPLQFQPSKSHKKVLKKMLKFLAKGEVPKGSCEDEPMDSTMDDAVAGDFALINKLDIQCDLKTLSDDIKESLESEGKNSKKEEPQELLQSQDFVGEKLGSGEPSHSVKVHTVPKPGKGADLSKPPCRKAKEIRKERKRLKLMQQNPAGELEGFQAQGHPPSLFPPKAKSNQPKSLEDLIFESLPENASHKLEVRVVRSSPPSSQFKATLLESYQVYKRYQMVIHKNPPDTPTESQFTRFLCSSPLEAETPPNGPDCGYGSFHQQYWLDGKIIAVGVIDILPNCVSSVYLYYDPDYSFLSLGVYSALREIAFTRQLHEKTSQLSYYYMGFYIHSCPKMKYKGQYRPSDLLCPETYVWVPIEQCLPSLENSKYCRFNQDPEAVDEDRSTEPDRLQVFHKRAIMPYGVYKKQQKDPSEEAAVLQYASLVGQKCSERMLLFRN
# Chain of UniProt P46527 (P46527 whole entry, looked up): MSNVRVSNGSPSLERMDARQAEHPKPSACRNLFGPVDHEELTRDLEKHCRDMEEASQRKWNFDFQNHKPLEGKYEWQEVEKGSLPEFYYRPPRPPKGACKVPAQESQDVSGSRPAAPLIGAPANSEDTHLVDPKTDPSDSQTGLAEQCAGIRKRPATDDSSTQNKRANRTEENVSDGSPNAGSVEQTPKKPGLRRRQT
# Chain of UniProt Q13554 (Q13554 whole entry, looked up): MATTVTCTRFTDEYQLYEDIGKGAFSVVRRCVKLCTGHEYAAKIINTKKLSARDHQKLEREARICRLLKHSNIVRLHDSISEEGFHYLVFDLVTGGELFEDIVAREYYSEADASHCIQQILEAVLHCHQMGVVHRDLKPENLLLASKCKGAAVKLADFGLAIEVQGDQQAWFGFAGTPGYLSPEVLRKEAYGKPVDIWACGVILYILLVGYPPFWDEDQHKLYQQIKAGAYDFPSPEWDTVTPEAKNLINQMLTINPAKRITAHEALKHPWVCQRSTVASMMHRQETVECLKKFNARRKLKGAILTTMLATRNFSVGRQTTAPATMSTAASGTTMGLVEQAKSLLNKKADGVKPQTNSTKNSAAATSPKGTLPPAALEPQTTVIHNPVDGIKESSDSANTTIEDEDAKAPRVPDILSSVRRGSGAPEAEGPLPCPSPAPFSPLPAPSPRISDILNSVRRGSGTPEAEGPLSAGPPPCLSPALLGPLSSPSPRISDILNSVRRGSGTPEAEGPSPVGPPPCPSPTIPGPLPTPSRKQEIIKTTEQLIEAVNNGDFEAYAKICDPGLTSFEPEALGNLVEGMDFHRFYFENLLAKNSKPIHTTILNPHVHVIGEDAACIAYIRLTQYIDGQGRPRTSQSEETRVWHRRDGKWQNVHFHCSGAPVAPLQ
# Chain of UniProt Q7Z3E2 (Q7Z3E2 whole entry, looked up): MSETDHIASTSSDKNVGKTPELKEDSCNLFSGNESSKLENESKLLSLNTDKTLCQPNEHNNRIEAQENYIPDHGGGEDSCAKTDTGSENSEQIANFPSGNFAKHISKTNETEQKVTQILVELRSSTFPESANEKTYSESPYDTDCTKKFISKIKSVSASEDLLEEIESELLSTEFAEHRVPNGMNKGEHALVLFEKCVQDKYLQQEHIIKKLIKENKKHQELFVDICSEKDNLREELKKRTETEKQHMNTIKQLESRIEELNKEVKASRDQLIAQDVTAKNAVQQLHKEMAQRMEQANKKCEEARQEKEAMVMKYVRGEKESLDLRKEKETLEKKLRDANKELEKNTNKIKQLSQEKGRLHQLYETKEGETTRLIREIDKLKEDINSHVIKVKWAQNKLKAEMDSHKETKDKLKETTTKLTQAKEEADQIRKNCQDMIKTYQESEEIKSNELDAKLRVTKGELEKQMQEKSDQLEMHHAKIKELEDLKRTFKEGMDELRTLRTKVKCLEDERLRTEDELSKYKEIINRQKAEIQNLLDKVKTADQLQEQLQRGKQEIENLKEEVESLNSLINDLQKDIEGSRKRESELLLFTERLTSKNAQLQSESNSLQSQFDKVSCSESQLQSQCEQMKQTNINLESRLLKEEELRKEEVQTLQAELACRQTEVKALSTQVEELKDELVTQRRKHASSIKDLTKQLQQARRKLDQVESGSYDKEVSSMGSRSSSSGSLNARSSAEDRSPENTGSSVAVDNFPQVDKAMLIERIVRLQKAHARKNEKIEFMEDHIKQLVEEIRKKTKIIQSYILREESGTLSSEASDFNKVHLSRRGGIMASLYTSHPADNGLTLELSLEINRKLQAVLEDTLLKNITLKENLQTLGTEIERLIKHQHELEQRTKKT
Target,log2 fold change (lapatinib),log2 fold change (pictilisib),log2 fold change [1],log2 fold change (gandotinib),log2 fold change (bafetinib),log2 fold change [2],log2 fold change (nilotinib),log2 fold change [3],log2 fold change [4],log2 fold change (tipifarnib),log2 fold change [5],log2 fold change (duvelisib),log2 fold change (doramapimod),log2 fold change (dasatinib),log2 fold change [6],log2 fold change (quisinostat),log2 fold change [7],log2 fold change [8],log2 fold change (tozasertib),log2 fold change (crizotinib)
CARHSP1 (UniProt H3BNU9),-0.101,-0.186,0.16,-0.329,0,0.341,-0.196,0.149,0.238,0.108,-0.059,,,,,,,,,
AURKA (UniProt O14965),-0.101,0.112,-0.071,1 (active),-0.09,-0.062,-0.065,0.209,0.174,-0.088,-0.04,-0.006,-0.061,0.226,0.027,-0.117,0.18,-0.05,,
CAMK2B (UniProt Q13554),0.024,0.053,-0.045,0.072,0.003,0.055,-0.026,0.399 (active),0.026,-0.035,0.089,-0.011,-0.03,-0.055,0.023,-0.205,0.295,-0.045,-0.046,
C5orf51 (UniProt A6NDU8),0.018,-0.003,0.039,-0.143,-0.031,-0.037,-0.061,0.006,0.017,0.026,0.002,-0.023,-0.027,-0.029,0.02,-0.066,0.1,-0.023,-0.037,-0.024
ATAD3B (UniProt Q5T9A4),0.003,-0.035,0.308 (active),-0.169,-0.074,-0.129,-0.017,0.019,-0.026,-0.004,-0.006,0.007,0.003,0.01,0.046,0.018,0.051,0.006,0.014,-0.091
CCNC (UniProt P24863),-0.108,0.036,0.075,-0.104,-0.123,0.015,0.013,0.035,0.202,-0.049,-0.007,0.009,0.332 (active),0.04,-0.017,0,0.048,-0.029,-0.025,-0.037
CDC25C (UniProt P30307),-0.118,-0.025,-0.049,-0.109,0.038,0.013,0.039,-0.037,-0.048,-0.004,0.015,-0.021,-0.003,0.042,0.004,0.056,0.025,0.05,0.03,
BAHCC1 (UniProt Q9P281),-0.117,,-0.956 (active),0.006,,0.234,-0.191,0.019,-0.141,0.031,0.021,0.002,0.137,-0.144,-0.039,-0.328,-0.053,0.07,0.052,-0.191
C6orf120 (UniProt Q7Z4R8),-0.113,0.032,-0.03,-0.037,0.045,-0.169,,,,,0.017,-0.036,,-0.007,0.147,,,0.041,,
CCDC186 (UniProt Q7Z3E2),-0.056,-0.004,0.295 (active),-0.061,-0.047,-0.064,-0.046,-0.056,0.03,-0.01,-0.017,0.022,-0.01,-0.014,0.043,-0.03,0.033,0.001,0,0.006
BTAF1 (UniProt O14981),0.015,-0.043,-0.137,-0.004,-0.056,0.093,-0.005,0.018,0.007,-0.011,0.016,0.011,0.046,-0.028,0.008,-0.015,0.033,0.004,0,-0.041
CDKN1B (UniProt P46527),0.083,-0.043,0.047,-0.161,-0.106,-0.059,,,,,-0.035,-0.06,-0.04,0.021,0.034,0.393 (active),-0.122,0.045,-0.005,0.139
BCR (UniProt P11274),-0.02,-0.032,-0.064,-0.013,0.019,0.1,0.108,0.021,-0.017,-0.015,0.028,-0.049,-0.047,0.043,-0.018,-0.044,,0.016,0.031,0.034
C8orf37 (UniProt Q96NL8),-0.095,0.006,-0.559 (active),-0.06,0.09,0.238,,,,,0.298,0.046,0.043,0.083,0.056,0.004,-0.01,0.029,0.006,0.043
ATE1 (UniProt O95260),-0.03,-0.047,0.032,-0.019,-0.039,0.009,,,,,0.026,,0.043,,,0.019,-0.093,,,-0.068
BPHL (UniProt Q86WA6),-0.099,-0.366 (active),0.051,-0.077,0.132,-0.058,-0.049,0.084,-0.043,0.01,0.016,0.061,-0.003,0.008,0.055,-0.02,-0.03,0.022,0.034,0.099
CCDC85B (UniProt Q15834),0,-0.042,-0.016,-0.032,0.054,0.011,,,,,-0.225,0.081,0.098,0.066,-0.034,0.086,0.044,0.188,0.248,0.006
AUH (UniProt Q13825),0.165,-0.131,0.144,-0.117,-0.003,-0.345,,,,,0.193,0.135,0.023,-0.274,0.14,-0.002,-0.018,-0.066,0.455 (active),0.012
